In PubChem BioAssay (NCATS):
Where “and” joins values, the source holds several entries; their conditions need not be identical. Equal entries are not always repeated. Records with an inconclusive call do not appear. Calls of active or inactive are those of the source. The call rests on the fitted dose curve; in most records, active means well fitted curve in the direction sought with a large enough effect; inconclusive means small, poorly fitted or top-dose-only effect, or another doubt; inactive means no such curve, though single readings can be large; an effect the other way counts as inactive or inconclusive.

Columns and labels:
[1] = target: Luciferin 4-monooxygenase (Photinus pyralis) (UniProt P08659); assay: Primary firefly luciferase (FLuc) qHTS assay for identification of artifact compounds. (AID 1845220); further: nearly all actives have a fitted effect of over 60% in size
Method in brief: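 Compounds sat 15 min at room temperature with 10 uM luciferin and 10 uM ATP (pH 7.6 Tris acetate). Firefly luciferase (10 nM final) was then added, and luminescence was read 5 min later. Data normalized to no-enzyme and DMSO controls were Hill-fitted.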

[2] = Primary fluorescence-based thiol-reactive (MSTI) qHTS assay for identification of artifact compounds. (AID 1845221); further: nearly all actives have a fitted effect of over 65% in size; further: potency means the concentration at half of the fitted maximal effect
Method in brief: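 MSTI probe at 4 uM final in 2% DMSO/PBS pH 7.4; compounds, 1 h at room temperature in dark. Fluorescence Ex/Em 525/598 nm, normalised to Acetyl-MSTI and MSTI, fitted to 4-parameter Hill.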

[3] = system: Nanoluciferase (engineered Oplophorus gracilirostris luciferase); assay: Primary Nanoluciferase (NLuc) qHTS assay for identification of artifact compounds. (AID 1845222);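 further: 0% = DMSO and -100% = no enzyme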
Method in brief: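 Luminescence from secreted NLuc (filtered, 1:55-diluted S16 cell medium) read 5 min after Nano-Glo substrate; compounds preincubated 15 min, RT. Hill fits of inhibition normalized to DMSO and no-enzyme.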

[4] = Primary redox qHTS assay for identification of artifact compounds. (AID 1845223)
Method in brief: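 Redox-cycling detection via DTT (250 uM final) oxidation coupled to Amplex Red (25 uM)/HRP (250 mU/mL) in HBSS. 15 min preincubation plus 30 min after DTT, room temperature. Ex/Em 525/598 nm; 4-parameter Hill fit against DMSO and 10 uM DA3003.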

[5] = Quantitative High-Throughput drug screen in 47 multiple myeloma cell lines against the NCATS MIPE library collection: Delta47_JCRB cell viability assay (AID 1918925; further: nearly all actives have a fitted effect of over 45% in size; further: potency means the concentration at half of the fitted maximal effect)
Method in brief: (§1)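 Myeloma cell lines, 500 cells per well, exposed to MIPE 4.0 library compounds for 48 h at 37C, 5% CO2. Viability from ATP by CellTiter-Glo luminescence; normalised to DMSO (100%) and media-only (0%) wells.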

[6] = Quantitative High-Throughput drug screen in 47 multiple myeloma cell lines against the NCATS MIPE library collection: EJM_DSMZ cell viability assay (AID 1918926; further: nearly all actives have a fitted effect of over 30% in size; further: potency means the concentration at half of the fitted maximal effect)
Method in brief: as §1

[7] = Quantitative High-Throughput drug screen in 47 multiple myeloma cell lines against the NCATS MIPE library collection: AMO1_DSMZ cell viability assay (AID 1918927; further: nearly all actives have a fitted effect of over 30% in size; further: potency means the concentration at half of the fitted maximal effect)
Method in brief: as §1

[8] = Quantitative High-Throughput drug screen in 47 multiple myeloma cell lines against the NCATS MIPE library collection: ARD_JJKsccE7 cell viability assay (AID 1918929; further: potency means the concentration at half of the fitted maximal effect)
Method in brief: as §1

[9] = Quantitative High-Throughput drug screen in 47 multiple myeloma cell lines against the NCATS MIPE library collection: KMM1_JCRB cell viability assay (AID 1918960); further: nearly all actives have a fitted effect of over 30% in size; further: potency means the concentration at half of the fitted maximal effect
Method in brief: (§2)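 500 cells/well; MIPE 4.0 library pinned in; 48 h, 37 °C, 5% CO2; CellTiter-Glo ATP luminescence. Controls: DMSO = 100% viability, medium only = 0%.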

[10] = Quantitative High-Throughput drug screen in 47 multiple myeloma cell lines against the NCATS MIPE library collection: Karpas417_ECACC cell viability assay (AID 1918961); details: Karpas417 myeloma viability, CellTiter-Glo ATP luminescence, 48 h; viability (% of DMSO): at 45.8 µM (top of the series) unless noted; further: potency means the concentration at half of the fitted maximal effect
Method in brief: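 Inhibition of cell viability is measured here. Each line was plated at 500 cells per well, treated with MIPE 4.0 drugs, kept 48 hours at 37C, then assayed for ATP content by CellTiter-Glo luminescence.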

[11] = Quantitative High-Throughput drug screen in 47 multiple myeloma cell lines against the NCATS MIPE library collection: KHM11_PLB cell viability assay (AID 1918962); further: nearly all actives have a fitted effect of over 35% in size; further: potency means the concentration at half of the fitted maximal effect
Method in brief: (§3)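 Approved and investigational drugs from MIPE 4.0 were added by pin tool to 500 cells per well. After 48 hours at 37C, ATP-based CellTiter-Glo luminescence indicated remaining viability.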

[12] = Quantitative High-Throughput drug screen in 47 multiple myeloma cell lines against the NCATS MIPE library collection: JIM3_ECACC cell viability assay (AID 1918963; further: nearly all actives have a fitted effect of over 35% in size; further: potency means the concentration at half of the fitted maximal effect)
Method in brief: as §3

[13] = Quantitative High-Throughput drug screen in 47 multiple myeloma cell lines against the NCATS MIPE library collection: Karpas620_DSMZ cell viability assay (AID 1918959); further: nearly all actives have a fitted effect of over 30% in size; further: potency means the concentration at half of the fitted maximal effect
Method in brief: as §3

[14] = Quantitative High-Throughput drug screen in 47 multiple myeloma cell lines against the NCATS MIPE library collection: FR4_PLB cell viability assay (AID 1918924; further: nearly all actives have a fitted effect of over 35% in size; further: potency means the concentration at half of the fitted maximal effect)
Method in brief: as §3

[15] = Quantitative High-Throughput drug screen in 47 multiple myeloma cell lines against the NCATS MIPE library collection: ARP1_JJKsccF8 cell viability assay (AID 1918928; further: nearly all actives have a fitted effect of over 40% in size; further: potency means the concentration at half of the fitted maximal effect)
Method in brief: as §2

[16] = target: Phospholipid hydroperoxide glutathione peroxidase GPX4 (Homo sapiens) (UniProt P36969); assay: Primary qHTS Assay for Inhibitors of Recombinant Selenoprotein Glutathione Peroxidase 4 (GPX4) (AID 1845192); further: nearly all actives have a fitted effect of over 65% in size; further: potency means the concentration at half of the fitted maximal effect
Sequence of Phospholipid hydroperoxide glutathione peroxidase GPX4 (Homo sapiens) (P36969 whole entry, looked up): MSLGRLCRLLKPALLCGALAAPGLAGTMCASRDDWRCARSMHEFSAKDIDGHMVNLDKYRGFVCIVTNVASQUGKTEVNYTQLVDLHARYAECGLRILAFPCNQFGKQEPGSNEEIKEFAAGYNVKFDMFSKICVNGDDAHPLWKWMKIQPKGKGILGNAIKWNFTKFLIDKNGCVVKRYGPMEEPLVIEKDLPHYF
Method in brief: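 NADPH consumption followed by fluorescence at 340/450 nm, t=0 and after 15 min at room temperature. Reaction started with cumene hydroperoxide (0.5 mM final) after 30 min compound–GPX4 preincubation; final 200 nM GPX4, 100 nM GR, 1 mM GSH, 0.5 mM NADPH.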

CN(C)c1ccc(Nc2nc(N)n(C(=O)c3c(F)cccc3F)n2)cc1
inactive: Potency [1] | outcome [3] | outcome [4]
active: Potency [2] 1.34 µM | Potency [5] 14.8 µM | Potency [6] 20.9 µM | Potency [7] 4.69 µM | Potency [8] 20.9 µM | Potency [9] 11.8 µM | Potency [10] 1.66 µM | Potency [11] 20.9 µM | Potency [12] 16.6 µM

CCCS(=O)(=O)Nc1ccc(F)c(C(=O)c2c[nH]c3ncc(-c4ccc(Cl)cc4)cc23)c1F
active: Potency [5] 8.33 µM | Potency [11] 23.5 µM | Potency [12] 18.7 µM
inactive: Potency [1] | Potency [2] | outcome [3] | outcome [4] | Potency [13] | Potency [9]

NC(=O)c1ccc(I)c([N+](=O)[O-])c1
inactive: Potency [14] | Potency [6] | Potency [15] | Potency [9]
active: Potency [5] 18.7 µM | Potency [12] 18.7 µM

Cc1cc(C=c2sc3nc4ccccc4n3c2=O)c(C)n1-c1ccccc1
active: Potency [6] 6.62 µM | Potency [11] 0.833 µM
inactive: Potency [7] | Potency [8] | Potency [9] | Potency [12]

COc1ccc(-c2oc3cc(OC)ccc3c2C(=O)c2ccc(C#N)cc2)cc1
inactive: Potency [12]
active: Potency [7] 7.43 µM | Potency [8] 10.5 µM

COCC(=O)NCC=Cc1ccc2ncnc(Nc3ccc(Oc4ccc(C)nc4)c(C)c3)c2c1
active: Potency [14] 26.4 µM | Potency [5] 14.8 µM | Potency [9] 8.33 µM | Potency [10] 10.5 µM | Potency [12] 16.6 µM

Oc1cccc(-c2nc(N3CCOCC3)c3oc4ncccc4c3n2)c1
active: Potency [14] 0.0762 µM | Potency [5] 0.0171 µM | Potency [6] 6.79 µM | Potency [7] 0.171 µM | Potency [13] 0.0959 µM | Potency [9] 0.0136 µM | viability (% of DMSO) [10] 2.23% [at 92.2 µM] | Potency [12] 0.0762 µM

CC(C)(C)NCC(O)c1ccc(O)c(CO)c1 (stereo not drawn)
active: Potency [9] 0.059 µM
inactive: Potency [14] | Potency [5] | Potency [6] | Potency [7] | Potency [11] | Potency [12]

CC[C@@H](C)[C@H](NC(=O)[C@H](CC1CCCCC1)NC(=O)c1ccno1)C(=O)N1CCC2(CCc3ccccc32)CC1
inactive: Potency [1] | Potency [2] | outcome [3] | outcome [4] | Potency [13] | Potency [9] | Potency [11]
active: Potency [14] 13.2 µM | viability (% of DMSO) [10] 124%

CCOC(=O)N[C@@H]1CC[C@@H]2[C@@H](C1)C[C@H]1C(=O)O[C@H](C)[C@H]1[C@@H]2C=Cc1ccc(-c2cccc(F)c2)cn1
active: Potency [7] 18.7 µM | Potency [8] 18.7 µM

CC1(C)SCCN(S(=O)(=O)c2ccc(OCC#CCO)cc2)[C@@H]1C(=O)NO
inactive: Potency [6] | Potency [8] | Potency [12]
active: Potency [7] 2.64 µM

CCN(CC)CCCC(C)Nc1nc(C)cc(Nc2ccc3nc(C)cc(N)c3c2)n1 (stereo not drawn)
inactive: Potency [12]
active: Potency [5] 4.69 µM | Potency [8] 14.8 µM | Potency [13] 7.43 µM

COc1ccc(-c2ccc3c(N4CCOCC4)nc(N4C[C@@H](C)O[C@@H](C)C4)nc3n2)cc1CO
active: Potency [14] 0.469 µM | Potency [5] 0.296 µM | Potency [6] 1.66 µM | Potency [15] 264 nM | Potency [8] 1.32 µM | Potency [13] 1.05 µM | Potency [9] 0.209 µM | Potency [10] 0.148 µM | Potency [11] 0.0935 µM

Nc1nccc(-c2ccc3noc(-c4ccc(Cl)cc4)c3c2)n1
inactive: Potency [6] | Potency [8]

COc1ccc(-c2c(-c3ccc(O)cc3O)n[nH]c2C)cc1
active: Potency [13] 42.9 µM | viability (% of DMSO) [10] 34.5% [at 92.2 µM]
inactive: Potency [11]

O=C(C1CC1)N1CC[C@@H](Cn2c(-c3ccc(-c4ccc5occc5c4)cc3)nc3cnccc32)C1
active: Potency [16] 22.7 µM | Potency [12] 16.6 µM
inactive: Potency [11]

Cc1ccnc(NS(=O)(=O)c2ccc(NC(=O)Nc3ccc(S(=O)(=O)Nc4nccc(C)n4)cc3)cc2)n1
active: Potency [7] 14.8 µM | Potency [8] 23.5 µM | Potency [13] 16.6 µM | Potency [9] 14.8 µM
inactive: Potency [1] | Potency [2] | outcome [4] | Potency [15]

C[C@]12CC[C@H](O)CC1=CC[C@@H]1[C@H]2CC[C@]2(C)C(c3cccnc3)=CC[C@H]12
inactive: Potency [14] | Potency [5] | Potency [6] | Potency [15] | Potency [13] | Potency [9] | Potency [12]

CC(C=CC1=C(C)CCCC1(C)C)=CC=CC(C)=CC(=O)O
active: Potency [5] 11.8 µM and 4.18 µM | Potency [6] 13.2 µM | Potency [11] 5.9 µM | Potency [12] 20.9 µM and 4.69 µM
inactive: Potency [9]

Cc1cc(-c2ccc(CC(=O)Nc3ccc(-c4cccnc4)cc3)cc2)ccn1
active: Potency [9] 14.8 µM | Potency [10] 16.6 µM | Potency [12] 18.7 µM
inactive: Potency [16]

CCc1cc(Nc2nccc(-c3c(-c4ccc(OC)c(C(=O)Nc5c(F)cccc5F)c4)nc4ccccn34)n2)c(OC)cc1N1CCC(N2CCN(S(C)(=O)=O)CC2)CC1
inactive: Potency [1] | outcome [3] | outcome [4]
active: Potency [14] 20.9 µM | Potency [5] 5.26 µM | Potency [6] 10.5 µM | Potency [12] 18.7 µM

Cc1csc(NC(=O)c2sc3nc4c(c(C(F)(F)F)c3c2N)CCC4)n1
inactive: Potency [2] | outcome [3] | outcome [4] | Potency [14] | Potency [5] | Potency [7] | Potency [8] | Potency [13] | Potency [9] | Potency [11] | Potency [12]

Cc1ccccc1C(C(=O)NC1CCCC1)N(C(=O)Cn1cnc2ccccc21)c1cccc(F)c1 (stereo not drawn)
inactive: Potency [6] | Potency [13] | Potency [9]
active: Potency [5] 16.6 µM

CCOc1ccc(Cc2cc([C@@H]3O[C@H](CO)[C@@H](O)[C@H](O)[C@@H]3O)ccc2Cl)cc1
inactive: Potency [14] | Potency [5]
active: Potency [7] 14.8 µM | Potency [12] 20.9 µM

O=S(=O)(N=Cc1c(O)ccc2ccccc12)c1cccs1
active: Potency [12] 3.32 µM
inactive: Potency [6]

C#Cc1cccc(Nc2ncnc3cc(OCCOC)c(OCCOC)cc23)c1
inactive: Potency [1] | Potency [2] | outcome [3] | outcome [4]
active: Potency [14] 16.6 µM | Potency [5] 4.18 µM | Potency [6] 6.62 µM | Potency [7] 1.05 µM | Potency [8] 5.9 µM | Potency [13] 4.69 µM | Potency [11] 3.32 µM | Potency [12] 9.35 µM

O=C(C=Cc1ccc(/C=C/C(=O)Nc2ccc(C3=NCCN3)cc2)cc1)Nc1ccc(C2=NCCN2)cc1
inactive: Potency [14] | Potency [5] | Potency [6] | Potency [13] | Potency [9] | Potency [12]

OCCC#Cc1nc(-c2ccc(F)cc2)c(-c2ccncc2)n1CCCc1ccccc1
active: Potency [5] 13.2 µM | Potency [7] 23.5 µM | Potency [13] 20.9 µM | Potency [12] 23.5 µM

CCOC(=O)N1CCC(=C2c3ccc(Cl)cc3CCc3cccnc32)CC1
active: Potency [8] 0.0017 µM
inactive: Potency [16] | Potency [9] | Potency [12]

COc1ccccc1-c1cccc(-c2c(O)c3cc(C#N)c(Cl)cc3[nH]c2=O)c1
inactive: Potency [14] | Potency [6] | Potency [15]
active: Potency [12] 42.9 µM

OCCn1cc(-c2cnc3nnn(Cc4ccc5ncccc5c4)c3n2)cn1
inactive: Potency [1] | Potency [2] | outcome [3] | outcome [4] | Potency [14] | Potency [5] | Potency [7] | Potency [15] | Potency [13] | Potency [12]

CCOc1cc(C=C2C(=O)N(c3ccccc3)N=C2C)cc(Cl)c1OCC(=O)OC
inactive: Potency [14]
active: Potency [5] 9.35 µM | Potency [6] 18.7 µM | Potency [10] 8.33 µM
